Screens: PubChem BioAssay, National Center for Advancing Translational Sciences (NCATS)
Shown are actives, neighbours in structure and some others; about 5.9% of the full set was active somewhere.
KB-3-1 tox: qHTS assay for MDR1-selective chemotherapeutics: Primary screen using the parental adenocarcinoma cell KB-3-1. KB-3-1 viability, CellTiter-Glo ATP luminescence, 72 h. Potency, µM (titrated, usually from 46.1 µM), most hits filed as cytotoxic. 1.4% of 400,000 active; note: % is set by controls: 0 for no effect and ±100 for the full control effect; nearly all actives have a fitted effect of over 60% in size
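Here the drug-naive KB-3-1 line serves as comparator for MDR sub-line selectivity; cells received compound titrations, 72 h at 37 °C, then CellTiter-Glo readout.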
ATXN2 expr inh: Primary qHTS for Inhibitors of ATXN expression; HEK-293 ATXN2-luciferase reporter, luminescence, 24 h; 0.72% of 360,000 active; Potency, µM (highest dose often 57 µM), for inactives: at the top dose activity change, negative = inhibition, usual class: inhibitors; note: % is set by controls: 0 for no effect and ±100 for the full control effect; nearly all actives have a fitted effect of over 55% in size
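ATXN2-luciferase reporter cells (luciferase flanked by upstream and downstream ATXN2 gene portions) were treated 24 h at 37 °C with compounds at up to 57 uM. SteadyGlo luminescence gave expression; GF-AFC fluorescence gave viability.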
TGFb inhibitor: qHTS for Inhibitors of TGF-b; HepG2 CAGA-GFP TGF-b/SMAD3 reporter, GFP fluorescence, 18 h; TGF-beta stimulated, 500 pg/mL final; Potency, µM (top dose mostly 46.1 µM), for inactives: top-dose activity, negative = inhibition, usual class: inhibitors; 1.2% of 410,000 active; AID 588855, 2011; note: % is set by controls: 0 for no effect and ±100 for the full control effect; nearly all actives have a fitted effect of over 65% in size
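GFP signal (ex488/em500-530) from TGF-beta-stimulated HEPG2 CAGA-GFP cells, 500 pg/mL final, 18 h at 37 degrees C in DMEM plus 1% FBS, normalized to unstimulated and DMSO-stimulated controls.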
S2 tox: Viability Counterscreen for Primary qHTS for Inhibitors of ATXN expression | S2 cells (HEK-293 line with an ATXN2-luciferase reporter) viability, CellTiter-Fluor protease fluorescence, 24 h | Potency, µM (doses to about 56.7 µM), usual class: cytotoxic | 0.49% of 400,000 active | AID 651635, 2014; note: nearly all actives have a fitted effect of over 40% in size
KB-V1 MDR tox: qHTS assay for MDR1-selective chemotherapeutics: Primary screen using the drug-selected MDR subline cells KB-V1; KB-V1 MDR cells viability, CellTiter-Glo, 72 h; Potency, µM (titrated, usually from 46.1 µM), usual class: cytotoxic; 3.4% of 400,000 active; AID 1347076, 2019; note: % is set by controls: 0 for no effect and ±100 for the full control effect; nearly all actives have a fitted effect of over 60% in size
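Luminescent ATP read-out (CellTiter-Glo, 10 min) measures survival of drug-selected KB-V1 MDR cells after 72 h, 37 degrees C compound exposure. Medium: phenol-red-free DMEM, 10% FBS. Values from fitted concentration-response curves.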
HepG2 tox: qHTS for Inhibitors of TGF-b: Cytotox Counterscreen; 0.76% of 410,000 active; HepG2 CAGA-GFP viability, ATP luminescence, 18 h; Potency, µM (highest dose often 46.1 µM), for inactives: at the top dose activity change, negative = cytotoxicity, actives largely listed as cytotoxic
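CellTiter-Glo luminescence gave cytotoxicity after 18 hours at 37 degrees C. The cells were HepG2 CAGA-GFP in 1% FBS DMEM, stimulated with 500 pg/mL TGF-beta after compound addition. %Activity was normalised to no-cell wells (complete cell-killing) and DMSO (no toxicity), and curves were fitted and classified.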
* marks the source's active call; other numbers are inactive results; i = inactive; ? = inconclusive; · = no result shown. Calls come from the whole dose curve; as a rule, active = well fitted curve in the direction sought with a large enough effect; inconclusive = small, poorly fitted or top-dose-only effect, or another doubt; inactive = no such curve, though single readings can be large; an effect the other way counts as inactive or inconclusive. Potency is the fitted concentration of half-maximal effect.

SMILES	KB-3-1 tox	ATXN2 expr inh	TGFb inhibitor	S2 tox	KB-V1 MDR tox	HepG2 tox
COc1cc(C=CC(=O)c2cc(OC)c(OC)c(OC)c2)cc(OC)c1OC	6.51µM*	?	11.2µM*	?	?	-77.3%
CCOC(=O)C1=C(CC)Nc2ccccc2N=C1NC(=O)c1cc(C)on1	i	4.5%	0.0%	i	i	-24.3%
CCc1c(C)[nH]n(-c2nc(-c3cccc([N+](=O)[O-])c3)cs2)c1=O	?	-12.0%	?	i	16.4µM*	-25.8%
CCc1nn(CC(=O)N2CCN(Cc3ccc4c(c3)OCO4)CC2)c(=O)c2cc3occc3n12	i	-6.9%	-5.2%	i	18.4µM*	22.8%
COc1cc(OC)c(OC)cc1/C=C/C(=O)c1ccc(NS(=O)(=O)c2ccc(C)cc2)cc1	i	-30.2%	?	i	14.6µM*	-7.2%
CC1CCCC(NC(=S)Nc2ccc(SC(F)F)cc2)C1C (stereo not drawn)	18.4µM*	?	?	i	23.1µM*	-18.8%
C#CCOc1ccc(C2C3=C(COC3=O)Nc3cc4c(cc32)OCO4)cc1OC (stereo not drawn)	?	-25.9%	?	i	4.61µM*	1.8%
CCc1ccc(S(=O)(=O)N(C(C)=O)c2ccc3oc4c(c3c2)CCCC4)cc1	i	-13.6%	13.2%	i	i	-25.2%
CCC1Oc2ccc(C)cc2N(CC(=O)NCCc2ccccc2)C1=O (stereo not drawn)	·	·	-9.4%	·	·	-1.7%
COc1cc2c(c(OC)c1OC)-c1ccc(N(C)CC(OC)OC)c(=O)cc1[C@@H](NC(C)=O)CC2	0.517µM*	37.9%	?	i	?	-0.4%
CCN(CC)S(=O)(=O)c1ccc2c(c1)c(=O)c(C(=O)N1CCN(c3cc(C)ccc3C)CC1)cn2C	i	-5.3%	8.0%	i	i	-11.3%
COc1cccc(CN2C(=O)C3(SCC(=O)N3c3ccc(C(C)C)cc3)c3ccccc32)c1 (stereo not drawn)	?	0.0%	-5.3%	i	18.4µM*	-15.3%
O=S(=O)(Nc1ccc2c3c(cccc13)CC2)c1ccc(F)cc1	?	0.4%	?	i	?	3.4%
CCCCn1c(SCC(=O)c2ccc(OC)cc2OC)nc2cc(S(N)(=O)=O)ccc21	i	3.0%	-11.5%	i	18.4µM*	-16.1%
COC(=O)c1ccc2nc(C3CCCCC3)c(Cc3ccc(OC)cc3C)n2c1	i	-3.5%	-14.4%	i	i	-12.4%
COc1ccc(C2CC=C(C(C)=O)CN2S(=O)(=O)c2ccc(Cl)cc2)cc1 (stereo not drawn)	i	-17.3%	-7.8%	i	i	-2.9%
CCc1ccc(CNC(=O)c2c3c(nc4ccccc24)C(=O)N(C2CCCCC2)C3)cc1	i	·	?	·	13µM*	-27.7%
Cc1cc(Br)cn2c(Cc3ccccc3C(F)(F)F)c(-c3ccccc3)nc12	i	21.1%	·	i	i	·
c1ccc(Cn2c(CNc3nc4ccccc4n3CCN3CCOCC3)nc3ccccc32)cc1	i	-4.9%	-17.8%	i	8.2µM*	-27.9%
Cc1ccc(Nc2nc(-c3ccc(S(=O)(=O)N4CCCC4)cc3)cs2)cc1C	7.31µM*	-14.2%	-12.4%	i	2.59µM*	-7.1%
COCCn1c(SCC(=O)Nc2sc(C)c(C)c2C#N)nnc1-c1ccc(OC)cc1	i	-6.4%	-1.7%	i	9.2µM*	5.8%
Cc1c(Cl)cccc1N/C(SCC(=O)N1CCCCCC1)=C(/C#N)c1nc2ccccc2s1	20.6µM*	?	-6.4%	·	14.6µM*	-1.9%
Nc1c(C(=O)Nc2ccc(Br)cc2)sc2nc(-c3ccco3)ccc12	i	-22.1%	?	·	5.17µM*	-72.2%
COc1cc2ccccc2ccc1=NO	?	?	-22.9%	?	16.4µM*	-12.0%
COc1ccc(OC)c(NS(=O)(=O)c2ccc(NC(=O)c3ccc(NS(C)(=O)=O)cc3)cc2)c1	16.4µM*	-16.0%	?	i	i	-6.3%
SMILES	KB-3-1 tox	ATXN2 expr inh	TGFb inhibitor	S2 tox	KB-V1 MDR tox	HepG2 tox
CCC1CN(CCNC(=O)c2cc(C(C)C)nn2C)Cc2cc(OC)ccc2O1 (stereo not drawn)	·	·	·	i	·	·
CN(C)c1ccc(C=O)c(Cl)c1	i	·	-24.6%	·	i	-0.7%
Cn1c(=O)c2c(nc(Br)n2Cc2ccccc2Cl)n(C)c1=O	i	0.1%	17.1%	i	i	11.3%
CCS(=O)(=O)c1ncc(Cl)c(C(=O)Nc2c(C(=O)Nc3cccc(C)c3)oc3ccccc23)n1	i	8.1%	0.891µM*	?	i	-19.7%
COc1cccc(CNC(=O)c2ccc(CN3CC(=O)N4CCCCC4C3=O)cc2)c1 (stereo not drawn)	·	·	-0.3%	·	·	-13.2%
CCN(CC)c1ccc(C2=NNC(=O)CC2C)cc1[N+](=O)[O-] (stereo not drawn)	0.206µM*	11.7%	18.1%	i	?	-18.3%
Cc1cc(C)cc(NC(=S)N=Nc2c(O)n(C)c3ccc(S(=O)(=O)N4CCOCC4)cc23)c1	i	0.0%	?	?	i	-18.2%
CCOC(=O)c1[nH]c2ccc(Br)cc2c1NC(=O)CCN1CCCC(C)(C)C1	i	-16.5%	?	i	3.26µM*	-18.6%
COc1ccc(CN2CCOc3ccc(C(O)c4cccnc4)cc3C2)cc1O (stereo not drawn)	·	·	·	i	·	·
COc1cccc(C2=CC(c3ccc(N(C)C)cc3)n3nnnc3N2)c1 (stereo not drawn)	18.4µM*	-4.1%	4.0%	i	13µM*	-29.8%
COCCCn1c(=O)c2sccc2n2c(CCCC(=O)NC3CCC(C)CC3)nnc12 (stereo not drawn)	·	·	-6.5%	·	·	-1.5%
CC(c1ccccc1)N1C(=O)/C(=C/c2ccncc2)SC1=S (stereo not drawn)	?	·	?	22.4µM*	?	-110.0%
O=C(CSc1nc2ccccc2c(=O)n1NC(=O)Cc1ccccc1)NCc1ccco1	i	7.6%	1.0%	i	18.4µM*	1.4%
Clc1ccccc1CSc1nncn1NC/C=C/c1ccccc1	i	-6.5%	-12.5%	i	20.6µM*	-10.5%
CC(=O)c1cc(-c2ccc(F)cc2)n(CCC(=O)NC2CCCCC2)c1C	i	·	?	·	i	-20.6%
CCC1CN(Cc2cn[nH]c2-c2ccc(OC)cc2)Cc2cc(OC)ccc2O1 (stereo not drawn)	·	·	·	i	·	·
CSc1cccc(Nc2cc(C(=O)NCCc3ccc(Cl)cc3)c3ccccc3n2)c1	?	?	10µM*	i	?	-33.3%
